# High-throughput results (PubChem BioAssay)
# Compounds with a hit are over-represented: about 10% of the library has one in this group of screens.
# bCat KO growth: beta-catenin-lacking colon tumor cell growth suppression | viability, % at 10 µM | HCT116 beta-catenin knockout viability, CellTiter-Glo, 60 h; stronger effect = lower value | 140,000 tested, 1.5% active;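 active = viability at or under a set limit, the compound median less 4 SD, cut at about 6% in these data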;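 note: 0% = Hyamine 1622 control at 20 µM and 100% = untreated cell control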
# INS promoter inh: TRM-6 insulin promoter activity inhibition | TRM-6 cells (human fetal islet line), insulin promoter-eGFP reporter, imaging; reporter expression induced with tamoxifen | inhibition, % at 2 µM | 130,000 tested, 0.9% active | AID 1273;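 active = inhibition above the mean plus 3 SD, with well images judged a real hit on visual review, cut at about 60% in these data, passing the limit was not always enough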
# L major viab: inhibitors of Leishmania major promastigote growth. Leishmania major promastigotes, resazurin fluorescence viability. 200,000 tested, 9% active. inhibition, % at 10 µM; in the data active = inhibition above about 50%;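 note: promastigotes grown with compound for 44 hours at 28 °C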
# ROMK primary: human ROMK K+ channel modulation, primary screen; 130,000 tested, 2% active; B-score at 10 µM; Tet-inducible ROMK, thallium flux fluorescence; actives lie on both sides; P48048;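 active = signal ratio slope over the read window, or its plate-corrected B-score, at least 3 SD from the plate mean, either direction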;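 note: B-score of the F/F0 ratio slope over 7 to 12 s after thallium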
# Target sequence (P48048 whole entry, looked up): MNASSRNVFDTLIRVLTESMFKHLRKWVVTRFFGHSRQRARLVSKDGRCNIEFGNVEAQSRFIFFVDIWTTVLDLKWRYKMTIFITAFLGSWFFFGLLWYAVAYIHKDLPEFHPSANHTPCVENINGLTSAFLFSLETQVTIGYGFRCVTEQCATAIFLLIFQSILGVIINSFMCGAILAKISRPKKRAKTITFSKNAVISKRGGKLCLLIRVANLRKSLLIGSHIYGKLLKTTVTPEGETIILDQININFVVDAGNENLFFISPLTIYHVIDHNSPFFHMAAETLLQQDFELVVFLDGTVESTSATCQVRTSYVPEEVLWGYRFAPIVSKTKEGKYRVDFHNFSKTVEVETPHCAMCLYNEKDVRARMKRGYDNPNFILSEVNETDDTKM
# PTEN del growth: PTEN-deleted cell growth suppression | HCT116 PTEN-null viability, CellTiter-Glo, 60 h; stronger effect = lower value | viability, % at 10 µM | 140,000 tested, 1.2% active | AID 827;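 active = viability at or below a set limit, 4 SD under the median of all tested compounds, cut at about 3.7% in these data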;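 note: PTEN knockout HCT116 line with beta catenin targeted HCT116 as companion control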
# p97 inhibitor: human p97 ATPase inhibition. AID 1481. recombinant p97 ATPase, Kinase-Glo ATP luminescence, 3 h. inhibition, % at 8 µM. 220,000 tested, 0.42% active; in the data active = inhibition above about 15%;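 note: 0% = DMSO vehicle and 100% = wells lacking enzyme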
# * = called active by the depositor; / = not tested or not shown.
SMILES,bCat KO growth,INS promoter inh,L major viab,ROMK primary,PTEN del growth,p97 inhibitor
CN(C)CCCOC(=O)COc1ccc(Br)cc1,/,/,/,-0.294,/,-0.4
COc1ccc(-n2c(-c3ccccc3)cc3c2CCCC3=O)cc1,65.8,34.8,79.7*,/,68.6,3.3
Cc1ccc(-c2nc(-c3cccnc3)sc2CC(=O)O)cc1,/,/,/,/,/,5.5
c1ccc(-c2csc3ncnc(N4CCc5ccccc5C4)c23)cc1,57.0,0.0,89.3*,-0.934,59.9,1.2
CC(C(=O)NC1CCCc2ccccc21)N1CCN(c2ccc(F)cc2)CC1 (stereo unspecified),82.4,/,69.8*,/,74.9,-0.6
COc1ccc([N+](=O)[O-])cc1NC(=O)Cc1ccc(C)cc1,90.0,-16.2,57.8*,1.38,79.0,1.9
S=C(Nc1ccccn1)c1ccccn1,1.9*,/,98.4*,-0.0387,1.8*,3.7
COc1ccccc1N1C(C)=CC(=C(C#N)c2nc3ccccc3s2)C=C1C,51.9,/,52.3*,/,60.8,2.9
C=CCn1c(SCC(=O)NCc2ccc3c(c2)OCO3)nnc1-c1cccnc1,/,76.5*,-5.2,-0.524,/,1.7
CC(C)Oc1ccc(/C(O)=C2/C(=O)C(=O)N(CCN(C)C)C2c2ccco2)cc1 (stereo unspecified),86.3,-15.4,88.7*,0.52,104.3,4.5
Cn1c(-c2ccc3c(c2)OCO3)cnc1NCc1ccccc1Cl,/,15.0,96.0*,-2.65,/,-1.9
O=C1c2ccccc2C(=O)c2c1ccc(C(=O)N1CCCCC1)c2NCCO,54.8,-42.9,3.4,/,54.3,-0.5
Cc1ncc([N+](=O)[O-])n1CC(=O)N/N=C/c1ccccc1F,/,/,-7.0,0.971,/,-2.4
COCCNC(=O)C(c1ccc(C)o1)N(C(=O)C(=O)NC1CCCCC1)c1ccc(F)cc1 (stereo unspecified),/,13.3,2.3,/,/,-2.2
C=CCn1c(SCC(=O)NCC2CCCO2)nnc1-c1ccccc1 (stereo unspecified),/,10.5,-5.2,-0.221,/,0.7
CCOc1ccc(NC(=S)NN2C(C)CCCC2C)cc1 (stereo unspecified),86.0,44.7,51.2*,0.658,86.4,1.1
COc1ccc(NC(=O)Nc2ccc(Cc3ccncc3)cc2)c(OC)c1,105.1,33.3,13.5,-1.51,102.6,3.3
CCCn1c(SCC(=O)N2N=C3/C(=C/c4ccc(OC)cc4)CCCC3C2c2ccc(OC)cc2)n[nH]c1=O (stereo unspecified),80.2,-48.1,91.9*,/,67.7,3.1
CSCC[C@H](NC(=O)OC(C)(C)C)c1nnc(SCc2cccc(F)c2)o1,85.6,-37.5,18.3,/,88.2,-1.1
Cc1ccc(Cl)cc1Nc1nc(-c2sc(NC(=O)C(C)(C)C)nc2C)cs1,76.6,/,96.7*,-0.293,79.8,5.8
CC(=O)c1ccc(OCC(C)C)c(CN2CCCCC2)c1,79.2,/,85.7*,/,81.5,-2.0
CC(O)CNCCNCc1c(OCc2ccccc2)ccc2ccccc12 (stereo unspecified),40.4,-110.0,100.7*,/,38.1,-3.7
c1coc(CNc2nc3ccccc3n2CCN2CCOCC2)c1,89.0,20.0,4.4,/,87.9,14.0
O=C(O)c1ccc(-c2nc(-c3ccccc3)c(-c3ccccc3)[nH]2)cc1,98.5,14.3,88.7*,/,98.6,1.4
CCOC(=O)C1CCN(Cc2ccccc2C)CC1,98.1,35.5,88.7*,0.594,94.1,-0.3
SMILES,bCat KO growth,INS promoter inh,L major viab,ROMK primary,PTEN del growth,p97 inhibitor
Nc1ccccc1C(=O)NNc1c2ccccc2nc2ccccc12,/,/,/,0.209,/,8.9
Cc1ccc2c(C)nc(Nc3nc(CSc4nnnn4-c4ccccc4)cc(=O)[nH]3)nc2c1,2.7*,-14.8,-3.7,/,3.3*,0.1
Cc1ccc(Nc2nc(Cl)nc(N(C)C#N)n2)cc1,88.9,-56.5,97.2*,/,90.9,21.2*
CC(OCC(O)CN(C)CCOc1ccccc1)c1ccc(Cl)cc1 (stereo unspecified),72.1,-21.2,99.0*,-2.72,86.1,-11.5
Cn1c(=O)[nH]c(=O)c2c1nc(Br)n2CCCc1ccccc1,88.9,9.6,0.5,-2.34,86.5,0.6
O=S(=O)(c1ccccc1)c1cnn(-c2ccccc2)c1-c1ccc(Cl)cc1,78.9,-8.7,55.0*,/,77.0,-1.0
CCCCCCCC#Cc1ccccc1/C=N/S(=O)c1ccc(C)cc1 (stereo unspecified),57.5,38.1,-2.6,1.91,62.7,7.0
Cc1ccc(CNC(=O)CCc2ccc(S(=O)(=O)NC3CCCCC3)cc2)cc1,94.6,-10.0,72.8*,/,89.8,0.6
NS(=O)(=O)c1ccc(NC(=O)/C=C/c2ccccc2[N+](=O)[O-])cc1,/,50.0,69.1*,0.444,/,1.6
COc1ccc(C(c2nnnn2C2CCCC2)N2CCN(C3CCCC3)CC2)cc1OC (stereo unspecified),83.5,20.9,83.2*,/,91.5,-7.2
CCOC(=O)c1c(C)n(C)c2cc(-c3ccc(F)cc3)c(O)cc12,95.9,/,-4.0,/,98.0,2.4
CCOc1ccc(-c2c[n+]3c(n2-c2ccccc2)CCCCC3)cc1,15.0,/,100.3*,/,13.7,2.5
COc1ccc(-n2c(-c3ccc(Br)cc3)c[n+]3c2CCC3)cc1,/,14.3,100.0*,/,/,5.9
CC(=O)Cn1nnc2sc(-c3ccccc3)cc2c1=O,/,-50.0,0.7,0.0686,/,4.9
O=C(N/N=C/c1ccc(Br)o1)/C(=C/c1ccc([N+](=O)[O-])cc1)NC(=O)c1ccccc1,68.1,/,56.8*,-0.287,68.7,3.4
COc1cccc2cc(C(C)N(CCCN3CCOCC3)C(=O)Nc3ccccc3)oc12 (stereo unspecified),82.4,6.2,81.7*,/,89.5,1.1
CC1CCc2c(C(=O)OCC(=O)Nc3cccc(S(=O)(=O)N4CCCCCC4)c3)csc2C1 (stereo unspecified),81.7,-25.5,83.2*,0.138,84.3,0.4
Cc1cc(Br)c(S(=O)(=O)NCCN2CCOCC2)cc1C,82.7,/,1.2,-0.884,98.6,1.6
O=C(Oc1c(Cl)cc(Cl)c2cccnc12)c1ccco1,3.5*,67.9*,97.9*,0.92,12.6,4.4
COC(=O)Oc1ccc(/C=N/NC(=O)CN(c2ccccc2Cl)S(C)(=O)=O)cc1OC,95.3,28.6,-15.2,-0.15,103.9,-2.5
CC(C)(C)c1cc(CN2CCCC(O)C2)c(O)c(C(C)(C)C)c1 (stereo unspecified),75.9,/,29.4,0.0667,68.9,-11.6
CC(C)c1ccc(S(=O)(=O)/N=C2/C=CC(=O)c3ccccc32)cc1,/,/,74.1*,1.65,/,7.6
CCN(c1ccccc1)S(=O)(=O)c1ccc(OC)c(NC(=O)c2cccs2)c1,/,0.0,96.4*,-0.925,/,4.1
CCN(CC)CCOC(=O)c1cccc(OC)c1,97.2,-27.0,-4.7,/,96.3,4.2
CCCCCC(=O)Nc1nc(C)c(-c2csc(Nc3cc(Cl)ccc3OC)n2)s1,86.1,-64.4,62.0*,/,63.8,-2.3
N#CCc1cc2ccc3cccc4ccc(c1)c2c34,/,/,/,0.45,/,3.3
CCOC(=O)C1(Cc2ccc(Cl)cc2)CCN(C(=O)CCc2ccncc2)CC1,/,/,25.8,-0.629,/,-0.4
CCN(c1cccc(C)c1)c1nc2ccsc2c(=O)s1,100.1,-33.3,2.4,-0.633,102.0,-1.6
